# Screening data: PubChem BioAssay, National Center for Advancing Translational Sciences (NCATS)
# Mito fusion act = qHTS Assay for Small Molecule Inhibitors of Mitochondrial Division or Activators of Mitochondrial Fusion; Potency, µM (top dose mostly 46.1 µM), inactives show at the top dose growth rescue (activation), most hits filed as activators; 320,000 compounds, 0.23% hits; S. cerevisiae fusion-defective mutant growth rescue, CellTiterGlo 48 h; also: % of control where 0% means no effect; nearly all actives have a fitted effect of over 45% in size
#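 Temperature-sensitive fusion-defective S. cerevisiae (e.g. fzo1-1, mgm1-5) were grown with compound in YPEG medium (3% ethanol, 3% glycerol) for 48 hours at 37C. Growth rescue was measured as viability by CellTiterGlo luminescence after 10 minutes at ambient.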
# Abeta yeast res = qHTS for compounds that reverse cellular toxicity of Amyloid beta (A-beta) peptide in yeast: Primary Screen | yeast expressing A-beta42, growth rescue, OD600, 48 h; response scale: 0% DMSO, 100% iron-clioquinol control | Potency, µM (series often up to 46.1 µM), most hits filed as activators | 410,000 compounds, 0.063% hits | AID 1347071, 2019; also: nearly all actives have a fitted effect of over 55% in size
#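 Yeast growth medium received pinned compounds, then yeast cells expressing toxic A-beta were added; plates incubated at 30 C for 48 hr. Growth read as absorbance at 600 nm, normalized to DMSO and equimolar FeCl3 plus clioquinol controls.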
# aSyn rescue = qHTS of alpha-syn Inhibitors | Yeast expressing alpha-synuclein, growth rescue, BacTiter-Glo, 24 h | Potency, µM (doses to about 46.1 µM), inactives show at the highest dose growth rescue (activation), usual class: activators | 370,000 compounds, 0.14% hits | AID 652106, 2013; also: % of control where 0% means no effect; nearly all actives have a fitted effect of over 65% in size
#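 Screening used galactose-induced yeast with toxic alpha-synuclein levels, exposed to compound for 24 hr at 30 deg C. Cell growth, read with BacTiter-Glo luminescence, gave the measured signal.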
# TDP43 rescue = qHTS of TDP-43 Inhibitors; Potency, µM (series often up to 46.1 µM), inactives show at the top dose growth rescue (activation), most hits filed as activators; TDP-43 expressing yeast growth rescue, BacTiter-Glo, 24 h; 410,000 compounds, 1.8% hits; also: % of control where 0% means no effect; nearly all actives have a fitted effect of over 50% in size
#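 Galactose-induced TDP-43 yeast, OD600=0.02, compound pinned; 24 hr, 30 deg C; BacTiter-Glo luminescence for growth. Inhibitors of TDP-43 toxicity read as activators.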
# FUS yeast rescue = qHTS for Suppressors of FUS Proteinopathy: Primary screen using FUS-linked yeast assay | S. cerevisiae FUS-expressing, growth rescue, OD600, 24 h | Potency, µM (top dose mostly 76.6 µM), hits mostly activators | 390,000 compounds, 0.24% hits | AID 1347120, 2019;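 also: plate controls were DMSO vehicle for no effect and reference control for full effect; nearly all actives have a fitted effect of over 55% in size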
#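 Yeast expressing FUS under galactose induction, OD 0.005 in 2% galactose medium; compounds in a dilution series, 24 h at 30C. Growth rescue by absorbance at 600 nm; CP55940 positive control, DMSO negative.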
# * hit, by the source's call; i = inactive; ? = inconclusive; . = no result given; ! = not confirmed by another sample; [ ] = remark or other dose. Rows were chosen to be rich in hits. Some 2.2% of all compounds tested hit in one or more screens of this group. Calls follow the shape of the dose curve; as a rule, active = well fitted curve in the direction sought with a large enough effect; inconclusive = small, poorly fitted or top-dose-only effect, or another doubt; inactive = no such curve, though single readings can be large; an effect the other way counts as inactive or inconclusive. Potency is read from the fitted curve at half-maximal effect.
SMILES,Mito fusion act,Abeta yeast res,aSyn rescue,TDP43 rescue,FUS yeast rescue
Cc1ccc(C)n1C(CC(=O)O)c1ccc(C#N)cc1 (stereo not given),-4%,i,-5%,-21%,32µM*
Cc1ccc2c(c1)c1c(n2CC2COC(C)(C)O2)C(=O)CCC1 (stereo not given),-1%,i,0%,13µM*,i
COc1ccc(Br)cc1Cn1nnc(C(=O)Nc2cccc(SC)c2)c1N,.,i,.,17%,i
Clc1ccc2nc(-c3ccccc3)c(Cc3ccccc3)n2c1,.,i,-22%,0%,i
CNCC(=O)Nc1ccc(OC(F)(F)F)cc1,-1%,i,3%,28%,i
Cc1c(OCC(=O)C(C)(C)C)ccc2c(-c3ccccc3)cc(=O)oc12,-30%,?,2%,25µM*,i
O=C(Nc1ccccc1)c1cccc(S(=O)(=O)Nc2cccc(F)c2)c1,2%,i,.,0%,i
CN(C(=O)C1CCCC1)C1CCS(=O)(=O)C1 (stereo not given),0%,i,1%,-3%,i
COc1cccc(C(=O)Nc2ccccc2)c1,-3%,i,2%,-25%,i
CC(=O)Nc1ccc(C=CC=Cc2cccc([N+](=O)[O-])c2)cc1,.,i,-52%,14µM*,.
O=C(CSCc1ccccc1)Nc1cccc(F)c1,5%,i,3%,6.3µM*,i
O=C(COc1ccc2c(c1)CCC2)NCc1cccc(Cl)c1,-1%,i,0%,20µM*,i
CC1CCN(c2nc(-c3ccco3)c3c(c2C#N)CC(C)(C)OC3)CC1,1%,i,4%,11µM*,i
COc1ccc(C2=Nc3ccccc3N(C(=O)c3ccc4c(c3)OCO4)C2C(=O)NCc2ccccc2)cc1 (stereo not given),.,i,7%,?,?
COC(=O)Cn1ccc2cc(S(=O)(=O)N3CCCCC3)ccc21,2%,i,6%,5%,i
CC(C)CC1C(=O)N(Cc2cn(CCC3OCCO3)nn2)CCS(=O)(=O)N1Cc1ccc(-c2ccccc2)cc1 (stereo not given),.,i,0%,22µM*,?
Cc1ccc(S(=O)(=O)N2CCCC2CNC(=O)c2ccccc2)cc1 (stereo not given),6%,i,-1%,-6%,i
COc1ccc(CN(CC2CCC(C(=O)O)CC2)C(=S)Nc2ccccc2C)cc1 (stereo not given),-5%,i,2%,-10%[0.397 µM],i
Cc1ccc(C)c(NC(=O)CN(C)C(=O)c2cc3c(s2)CCCCC3)c1,9%,i,-3%,1%,i
Cc1cccc(N=NC(=S)NNc2cccc(C)c2)c1,.,i,-16%,?,.
CNc1cccc(-c2cc(OC)c(OC)c(OC)c2)n1,.,i,-3%,9%,i
CCc1ccccc1NC(=O)CC(c1ccc(F)cc1)N1Cc2ccccc2C1=O (stereo not given),.,i,.,-9%,i
Cc1oc(-c2ccc(Cl)cc2)nc1CN1CCC(C(=O)NCCCN2CCCC(C)C2)CC1 (stereo not given),7%,i,1%,10%,i
COc1cccc(/C(=N/O)C2CC2c2ccc(Cl)cc2)c1 (stereo not given),4%,i,10%,16µM*,i
O=C(C[C@H]1C(=O)N(CCc2ccccc2)C[C@@H]1Cc1ccccc1)Nc1ccccc1,6%,i,0%,11%,?
SMILES,Mito fusion act,Abeta yeast res,aSyn rescue,TDP43 rescue,FUS yeast rescue
COc1ccc(NC(=O)c2noc(C(C)C)c2[N+](=O)[O-])cc1,0%,i,0%,5%[0.397 µM],i
Cc1ccc(-c2cnc(-c3ccncc3)o2)cc1,-6%,i,5%,16µM*,i
CC(=O)CCC1C2C(O)C(C(C)C)C(OC(=O)/C=C/c3ccccc3)CC12C (stereo not given),3.5µM*,i,6%,20%,i
CCc1nnc(NC(=O)c2ccccc2NC(=O)C2CCN(C(=O)c3ccco3)CC2)s1,.,.,0%,.,.
Cc1cc2c(cc1C)C(c1cccc([N+](=O)[O-])c1)CC(=O)N2 (stereo not given),24%,i,19%,7%,i
O=C(O)c1cccc(-c2ccc(/C=c3/sc4nc5ccccc5n4c3=O)o2)c1,32µM*,i,7%,10%,i
CC(=O)Nc1ccc(NC(=O)C2Cc3c(-c4ccco4)ccnc3O2)cc1 (stereo not given),.,i,-3%,17%,i
COc1ccc(NC(=O)c2nc(SC)ncc2Cl)cc1,-2%,i,1%,20µM*,i
Cc1nc([N+](=O)[O-])c(Br)n1CC(=O)c1ccc(Br)cc1,-3%,i,7%,11µM*,i
Cc1ccc(-c2nc(N)sc2-c2ccccc2)cc1C,27%,i,-21%,16µM*,.
C#CCOCCOCCOCCNc1nc(N2CCN(C(=O)CCCCCCCCCCNC(=O)Cn3cc(CCCCCN)nn3)CC2)nc(N2CCN(C(=O)CCCCCCCCCCNC(=O)Cn3cc(C[C@@H](C)O)nn3)CC2)n1,-14%,i,-3%,5%,?
CC(=O)Nc1ccc(NS(=O)(=O)c2ccc(-c3cnc(C4CC4)o3)cc2)cc1,1%,i,-2%,-9%,i
CCN(c1ccccc1)S(=O)(=O)c1ccc(NC(=O)c2cc(=O)c3c(C)cc(C)cc3o2)cc1,.,i,.,17%,i
O=C(Nc1ccccc1-c1ccccc1)c1ccc(Br)o1,20%,i,-12%,22µM*,i
CCc1ccc(N/C(SC)=C(/C#N)C(N)=O)cc1,5%,i,1%,7%,i
CCOc1ccc(C(C)NC(=S)NCc2ccc(Cl)cc2)cc1 (stereo not given),-2%,?,3%,5%,i
CCCNC(=O)OCc1cccnc1Sc1ccc(C)cc1,-4%,i,8%,20µM*,i
Cc1ccc(C)n1-c1ccc(C(=O)N2CCOCC2)cc1,0%,i,-1%,-20%,35µM*
CCCN(Cc1nnc(-c2ccccc2Cl)o1)C(=O)COc1ccc(Cl)cc1,18%,i,6%,35µM*,.
O=C(CSc1cc(Cl)ccc1Cl)Nc1ccc(N2CCOCC2)cc1,?,i,0%,16µM*,i
Oc1ccc(CNc2ccccc2Br)c2cccnc12,.,.,.,.,18µM*
Cc1ccc(SCC(=O)c2c(C)nc3ccccn23)cc1,0%,i,-1%,-16%[0.397 µM],i
CCOC(=O)[C@@H]1[C@H]2COc3cc(OC)ccc3[C@@H]2N2C(=O)N(c3ccc(Cl)cc3)C(=O)[C@]12C,.,i,-4%,7%,28µM*
O=C(O)c1ccc(CP(=O)(c2ccccc2)c2ccccc2)cc1,-3%,i,12%,12%,i
O=C(CCn1c(=O)c2cccn2c2cccnc21)N1CCN(c2cccc(Cl)c2)CC1,7%,i,18%,20µM*!,i
